The values that follow come from PubChem BioAssay AID651658 (Broad Institute, 2012).

The structures appear in SMILES notation. “And” between values parts separate entries of the source, which are not always exact repeats. Equal values may be shown once. Screen size: about 340,000 compounds; about 5,100 (1.5%) were called active.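 The calls were made as follows: active = mean Tm shift, scaled 0 neutral to 100 positive control, at about 1.3% or above, every replicate too (limit read from the data); inconclusive = no clear call, values can overlap the other calls; inactive = the rest.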 The full list was thinned out, with actives kept by preference.

Chain of Fibroblast growth factor 22 (Homo sapiens) (Q9HCT0 whole entry, looked up): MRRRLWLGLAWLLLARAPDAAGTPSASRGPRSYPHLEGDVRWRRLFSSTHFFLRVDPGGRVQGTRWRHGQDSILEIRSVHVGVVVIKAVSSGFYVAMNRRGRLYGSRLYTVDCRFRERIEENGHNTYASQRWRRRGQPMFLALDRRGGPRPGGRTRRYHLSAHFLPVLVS

This test addresses Fibroblast growth factor 22 (Homo sapiens) (UniProt Q9HCT0). The test is described as follows: FGF22 ligand-induced thermal stabilization – biophysical, thermal shift, single point, FGF22 synaptogenesis inhibitor project, primary screen (AID 651658). To be noted: recombinant FGF22 thermal shift, SYPRO orange fluorescence; at 9.99 µM; stronger effect = higher value; percent of sucrose octasulfate shift, DMSO zero.
In the case of `O=C(C[C@H]1C[C@@H]2c3cc(NC(=O)C4CCC4)ccc3O[C@@H]2[C@H](CO)O1)NCCN1CCCCC1`, the activity (Tm shift, normalised) was 0.001% (inactive).

Take `CCC(=O)N1CC2(C1)[C@H](c1ccc(-c3ccc(C)cc3)cc1)[C@H](CO)N2S(C)(=O)=O`: the activity (Tm shift, normalised) was -0.095% (inactive).

Take `Cc1ccc(S(=O)(=O)N(Cc2ccccc2)c2ccccn2)cc1[N+](=O)[O-]`: the activity (Tm shift, normalised) was -0.192% (inactive).

As to `CCN(CC(=O)Nc1ccc(Cl)c(S(=O)(=O)N(C)C)c1)Cc1nc2ccccc2c(=O)[nH]1`, the activity (Tm shift, normalised) was 0.133% (inactive).

Turning to `Cc1cc2ccccn2c1C(=O)c1cccc(F)c1`, the activity (Tm shift, normalised) was -0.141% (inactive).

Consider `O=C(C1CC1)N1CCCCN2[C@H](C1)[C@@H](c1ccc(-c3cccc(F)c3)cc1)[C@@H]2CO`, for which the activity (Tm shift, normalised) was -0.119% (inactive).

`CO[C@@H]1CN(C)C(=O)c2ccc(NS(C)(=O)=O)cc2OC[C@@H](C)N(C(=O)C2CCOCC2)C[C@@H]1C`: the activity (Tm shift, normalised) is -0.055% (inactive).

Regarding `O=C(C[C@H]1C[C@@H]2c3cc(NC(=O)Nc4ccc(C(F)(F)F)cc4)ccc3O[C@@H]2[C@@H](CO)O1)NCC1CC1`, the activity (Tm shift, normalised) is 5.86% (active).

Take `COc1ccc(CN2CCN(C(=O)c3cc(C4CC4)nn3-c3ccccc3)CC2)cc1F`: the activity (Tm shift, normalised) is -0.038% (inactive).

Regarding `C[C@H](CO)N1C[C@H](C)[C@H](CN(C)CC2CCCC2)Oc2ncc(Br)cc2C1=O`, the activity (Tm shift, normalised) was -0.016% (inactive).

Regarding `O=C(C1CCCCC1)N1CC2(C1)[C@H](c1ccccc1)[C@@H](CO)N2Cc1cncnc1`, the activity (Tm shift, normalised) is -0.162% (inactive).

Turning to `O=C(COC(=O)c1ccc(O)cc1O)c1ccc2c(c1)OCCO2`, the activity (Tm shift, normalised) was 0.444% (inactive).

On to `NC(=O)Nc1ccc(C(=O)OCC(=O)NC2CCCc3ccccc32)cc1` (configuration not stated), for which the activity (Tm shift, normalised) is 43% (active).

`CC(C)[C@@H]1COCn2nncc2CCCC(=O)N1`: the activity (Tm shift, normalised) was -0.193% (inactive).

Regarding `C=CCN1C2CCCC1CC(NC(=S)Nc1cccc(OC)c1)C2` (configuration not stated), the activity (Tm shift, normalised) is 43.2% (active).

Consider `CCOc1ccc2sc(NS(=O)(=O)c3ccc(N)cc3)nc2c1`, for which the activity (Tm shift, normalised) was 0.571% (inactive).

As for `CCC(=O)N(C)C[C@@H]1Oc2ncc(C#Cc3cccnc3)cc2C(=O)N([C@@H](C)CO)C[C@@H]1C`, the activity (Tm shift, normalised) was 0.101% (inactive).

As to `O=C(NCCc1c[nH]c2ccccc12)c1cc2ccccc2oc1=O`, the activity (Tm shift, normalised) is 0.185% (inactive).

As for `CC1CN(C(=O)COC(=O)c2cccc(NS(=O)(=O)c3ccccc3)c2)CC(C)O1` (configuration not stated), the activity (Tm shift, normalised) is 43% (active).

As for `O=C(Nc1cc(F)ccc1F)N[C@@H]1C=C[C@@H](CC(=O)N2CCc3ccccc3C2)O[C@@H]1CO`, the activity (Tm shift, normalised) was -0.137% (inactive).

In the case of `CN1c2ccc(C#Cc3cccnc3)cc2[C@H]2[C@H](CCN2S(=O)(=O)c2ccccc2)[C@@H]1CO`, the activity (Tm shift, normalised) is -0.293% (inactive).

With `COc1ccccc1C1SCCN1C(=O)c1ccc([N+](=O)[O-])cc1` (configuration not stated), the activity (Tm shift, normalised) is 43.3% (active).

Regarding `O=C(C[C@H]1CC[C@@H](NC(=O)Nc2ccc(F)cc2)[C@@H](CO)O1)NCCN1CCCC1`, the activity (Tm shift, normalised) is -0.13% (inactive).

Consider `CCN(CC)S(=O)(=O)c1ccc(N2CCCC2)c(NS(=O)(=O)c2cccs2)c1`, for which the activity (Tm shift, normalised) is -0.637% (inactive).

`CC(=O)N1[C@@H](CO)[C@@H](c2ccccc2)[C@@H]1CN(C)C(=O)CN1CCOCC1`: the activity (Tm shift, normalised) is 0.044% (inactive).

As to `Brc1cc(/C=N/n2cnnc2)oc1Br`, the activity (Tm shift, normalised) was -0.235% (inactive).

`COc1ccc2c3c([nH]c2c1)[C@@H](CO)N(C(=O)Nc1cccc(F)c1)CC31CCN(S(=O)(=O)c2ccccc2)CC1`: the activity (Tm shift, normalised) is -0.126% (inactive).

Take `O=C(O)CCCCCCC(=O)NOCc1ccccc1`: the activity (Tm shift, normalised) was -0.15% (inactive).

Consider `COc1ccc(/C(C)=N/NC(=O)c2ccc3nc[nH]c3c2)cc1`, for which the activity (Tm shift, normalised) was 0.005% (inactive).

`C[C@H](CO)N1C[C@H](C)[C@@H](CN(C)C)Oc2ccc(N(C)C)cc2C1=O`: the activity (Tm shift, normalised) is 1.41% (active).

As to `O=C(NCCc1ccc(F)cc1)c1n[nH]c2ccccc12`, the activity (Tm shift, normalised) is 43.3% (active).

With `COc1cccc(NCCC(=O)c2cccc([N+](=O)[O-])c2)c1`, the activity (Tm shift, normalised) was 43.4% (active).

`O=C(C[C@@H]1C[C@H]2c3cc(NC(=O)Nc4ccccc4F)ccc3O[C@H]2[C@@H](CO)O1)NC1CCCCC1`: the activity (Tm shift, normalised) is 0.159% (inactive).

As for `C[C@H]1CN([C@@H](C)CO)C(=O)c2cc(-c3ccncc3)cnc2O[C@H]1CN(C)C(=O)c1cccc(F)c1`, the activity (Tm shift, normalised) was -0.103% (inactive).

As for `Fc1ccc(/C=N/n2c(COc3ccccc3)n[nH]c2=S)cc1`, the activity (Tm shift, normalised) was 0.702% (inactive).

Turning to `COc1ccc2c3c([nH]c2c1)[C@H](CO)N(C(=O)c1ccccc1)CC31CCN(S(=O)(=O)c2cccs2)CC1`, the activity (Tm shift, normalised) was -0.133% (inactive).

On to `O=C(CSCc1ccc([N+](=O)[O-])cc1)Nc1cccc(C(=O)Nc2ccccc2C(=O)O)c1`, for which the activity (Tm shift, normalised) is -0.059% (inactive).

Turning to `Cc1ccc(CN2CCN(/N=C/c3cccnc3)CC2)c(C)c1`, the activity (Tm shift, normalised) was 0.311% (inactive).

Regarding `Cc1cc(C)cc(N2C(=O)CSC2c2cccc([N+](=O)[O-])c2)c1` (configuration not stated), the activity (Tm shift, normalised) is -0.058% (inactive).

Consider `COc1ccc(CNC(=O)C2CCN(S(C)(=O)=O)CC2)cc1`, for which the activity (Tm shift, normalised) was 43.4% (active).

For `CC(NCC(=O)Nc1cc(Cl)cc(Cl)c1)c1ccccc1` (configuration not stated), the activity (Tm shift, normalised) is -0.134% (inactive).

Turning to `O=C(CN1C(=O)NC2(CCCC2)C1=O)NCC1CCCO1` (configuration not stated), the activity (Tm shift, normalised) is 43.3% (active).

Regarding `CC(=O)N1CCN(C(=O)C2(NC(=O)Nc3ccc(C)cc3)CCCCC2)CC1`, the activity (Tm shift, normalised) is -0.042% (inactive).

Take `CN1C(=O)c2cc(NC(=O)c3ccc4c(c3)OCO4)ccc2OC[C@@H]2O[C@H](CC(=O)O)CC[C@H]21`: the activity (Tm shift, normalised) was 0.218% (inactive).

`Cc1ccc(NS(=O)(=O)c2ccc(C(C)C)cc2)cc1S(=O)(=O)N1CCOCC1`: the activity (Tm shift, normalised) was -0.175% (inactive).

In the case of `CS(=O)(=O)N1[C@H](C#N)[C@H](c2ccccc2-c2ccc(F)cc2)[C@@H]1CO`, the activity (Tm shift, normalised) was 0.124% (inactive).

Turning to `CNC[C@@H]1Oc2ccc(NC(=O)C3CCCCC3)cc2C(=O)N([C@@H](C)CO)C[C@H]1C`, the activity (Tm shift, normalised) was 1.59% (active).

For the compound `Cc1ccc(CNC(=O)Cc2cn(C)c3ccccc23)cc1`, the activity (Tm shift, normalised) was -0.058% (inactive).

For the compound `O=[N+]([O-])c1ccc2c(c1)C(O)n1nc(-c3ccccc3)nc1S2` (configuration not stated), the activity (Tm shift, normalised) was 0.035% (inactive).

In the case of `OCC1(Cc2ccccc2)CCN(Cc2cc3ccccc3o2)CC1`, the activity (Tm shift, normalised) was 42.4% (inactive).

On to `Cn1c(=O)c2cc(S(=O)(=O)NCCC(=O)Nc3ccc(F)cc3F)ccc2n(C)c1=O`, for which the activity (Tm shift, normalised) was 43.3% (active).

In the case of `Cc1cccc(OCC(O)CN2CCN(CCN3C(=O)c4cccc5cccc(c45)C3=O)CC2)c1C` (configuration not stated), the activity (Tm shift, normalised) is 0.358% (inactive).

For the compound `Cc1noc(C)c1S(=O)(=O)Nc1ccc2c(c1)CC(=O)N([C@@H](C)CO)C[C@@H](C)[C@H](CN(C)C)O2`, the activity (Tm shift, normalised) was -0.289% (inactive).

Take `O=C(CN1CCOCC1)NC[C@@H]1N[C@@H](CO)[C@@H]1c1ccc(-c2ccccc2)cc1`: the activity (Tm shift, normalised) is 0.456% (inactive).

On to `Cc1cc([N+](=O)[O-])ccc1NS(=O)(=O)c1ccccc1`, for which the activity (Tm shift, normalised) is 1.12% (inactive).

For the compound `CCC(=O)N1C[C@@H](C)[C@H](OC)CN(C)C(=O)c2ccc(NC(=O)NC(C)C)cc2OC[C@H]1C`, the activity (Tm shift, normalised) was -0.086% (inactive).

Regarding `C/C(=N/OC(=O)c1ccc(Br)cc1)c1ccc(C)cc1`, the activity (Tm shift, normalised) was 0.152% (inactive).

`COc1ccc(NC(=O)Nc2ccc3c(c2)[C@H]2C[C@H](CC(=O)NC4CCCCC4)O[C@H](CO)[C@H]2O3)cc1`: the activity (Tm shift, normalised) was 0.101% (inactive).

As for `Cc1cccc(NC(=O)Nc2ccc3c(c2)OCO3)n1`, the activity (Tm shift, normalised) is 43.6% (active).

Take `Cc1ccccc1-c1ccc2c(c1)O[C@H](CN(C)C)[C@H](C)CN([C@@H](C)CO)S2(=O)=O`: the activity (Tm shift, normalised) was 0.074% (inactive).

With `CO[C@@H]1CC[C@H]2CCN(C)C(=O)[C@@H](C)CN(C)C(=O)c3cccc(C#N)c3OC[C@@H]1O2`, the activity (Tm shift, normalised) is -0.102% (inactive).

With `CC=Cc1ccc2n(c1=O)C[C@@H]1[C@@H](CO)[C@H](C(=O)N[C@H](C)c3ccccc3)N(C(=O)c3cnccn3)[C@H]21` (mixture of isomers), the activity (Tm shift, normalised) was -0.323% (inactive).

Consider `COc1ccc2c(c1)CCc1cn3ncc(C#N)c3nc1-2`, for which the activity (Tm shift, normalised) was -0.072% (inactive).

Regarding `CC1(C)OC(=O)C(=CNC(CO)C(=O)O)C(=O)O1` (configuration not stated), the activity (Tm shift, normalised) was 43.2% (active).

For `NC(=O)N1CCc2ccccc21`, the activity (Tm shift, normalised) was 43.1% (active).

For the compound `CC=Cc1ccc2n(c1=O)C[C@H]1[C@H](CO)[C@@H](C(=O)NCCc3cn(C)cn3)[C@@H]2N1C(=O)CC` (mixture of isomers), the activity (Tm shift, normalised) is -0.32% (inactive).

Take `O=C1c2cccc3c([N+](=O)[O-])ccc(c23)C(=O)N1CC1CCCO1` (configuration not stated): the activity (Tm shift, normalised) is 0.06% (inactive).

As for `O=C(N[C@H]1CC[C@H](CC(=O)N2CCCCC2)O[C@@H]1CO)c1cccc(F)c1`, the activity (Tm shift, normalised) is -0.194% (inactive) and -0.138% (inactive).

For the compound `COc1ccccc1C(=O)Nc1ccc(Nc2ccccc2)cc1`, the activity (Tm shift, normalised) was -0.034% (inactive).

For `CCc1nc2ccccc2c(C(=O)OC2CCCCC2=O)c1C` (configuration not stated), the activity (Tm shift, normalised) was 0.135% (inactive).

Regarding `COC(=O)C1=C(C)N(C)C(=S)NC1c1ccccc1` (configuration not stated), the activity (Tm shift, normalised) is 0.104% (inactive).

In the case of `COc1ccc(Cl)cc1NC(=O)CN(C)C(=O)c1cc(-c2cccs2)nn1-c1ccccc1`, the activity (Tm shift, normalised) is 0.161% (inactive).

`CO[C@@H]1CN(C)C(=O)c2ccc(NC(=O)C3CCC3)cc2OC[C@H](C)NC[C@H]1C`: the activity (Tm shift, normalised) is -0.059% (inactive).

Take `COc1ccc(S(=O)(=O)N(C)C[C@@H]2OCCCC[C@H](C)Oc3ccc(NC(=O)NC(C)C)cc3C(=O)N([C@@H](C)CO)C[C@@H]2C)cc1`: the activity (Tm shift, normalised) was -0.199% (inactive).

Regarding `CCc1ccccc1NC(=O)CSc1nnc(-c2ccncc2)o1`, the activity (Tm shift, normalised) is -0.04% (inactive).

On to `CC1(C)CC(=O)C(C2c3ccccc3S(=O)(=O)c3ccccc32)C(=O)C1`, for which the activity (Tm shift, normalised) was 42.9% (active).

Consider `C[C@@H]1CN([C@H](C)CO)C(=O)c2cc(NS(=O)(=O)c3ccccc3)ccc2O[C@@H](C)CCCCO[C@H]1CN(C)C(=O)C1CCCCC1`, for which the activity (Tm shift, normalised) is -0.338% (inactive).
